{"source": "PubChem BioAssay (NCATS)", "note": "Records with an inconclusive call do not appear. Unmarked numbers belong to inactive results. The source made the active and inactive calls. The call rests on the fitted dose curve; in most records, active means well fitted cell-killing curve with a large enough effect; inconclusive means small, poorly fitted or top-dose-only effect, or effect the other way; inactive means no such curve, though single readings can be large or run the other way. Potency means the concentration at half of the fitted maximal effect."}
{"experiment": "Quantitative High-Throughput drug screen in 47 multiple myeloma cell lines against the NCATS MIPE library collection: KMS12BM_JCRB cell viability assay (AID 1918971); further: nearly all actives have a fitted effect of over 35% in size", "conditions": "KMS12BM myeloma viability, CellTiter-Glo ATP, 48 h; series mostly up to 45.8 µM; viability, % of DMSO: at the top concentration", "description": "PI: Beverly A. Mock Ph.D.\nLaboratory of Cancer Biology and Genetics,\nCenter for Cancer Research, National Cancer Institute,\nNational Institute of Health, Bethesda, Maryland\nDrug resistance and disease progression are common in multiple myeloma (MM) patients, underscoring the need for new therapeutic combinations. […] We hypothesized that effective combinations would reduce MYC expression and enhance p16 activity. […] These preclinical data identify potentially useful drug combinations for evaluation in drug-resistant MM and reveal potential mechanisms of combined drug sensitivity.\nDescribed herein is the primary MIPE qHTS used to cherrypick compounds. Validated compounds were then further tested for potential synergistic activiy.\n[1] Peat TJ, Gaikwad SM, Dubois W, Gyabaah-Kessie N, Zhang S, Gorjifard S, Phyo Z, Andres M, Hughitt VK, Simpson RM, Miller MA, Girvin AT, Taylor A, Williams D, D'Antonio N, Zhang Y, Rajagopalan A, Flietner E, Wilson K, Zhang X, Shinn P, Klumpp-Thomas C, McKnight C, Itkin Z, Chen L, Kazandijian D, Zhang J, Michalowski AM, Simmons JK, Keats J, Thomas CJ, Mock BA. Drug combinations identified by high-throughput screening promote cell cycle transition and upregulate Smad pathways in myeloma. Cancer Lett. 2023 Aug 1;568:216284. doi: 10.1016/j.canlet.2023.216284. Epub 2023 Jun 24. PMID: 37356470; PMCID: PMC10408729.\nSEQUENCE No. (e.g., 1, 2, 3, etc.); […] (e.g., Cells, Incubation, Reagent, etc.); VALUE and DESCRIPTION.\n1; Cells; 5 uL; white, solid bottom 1536-well Greiner assay plate.\n2; Compounds; 23 nL; Kalypsis pin tool (Wako USA) equipped with a 1536-well pin head to transfer to the assay plates.\n3; Incubation; 48 hours; 37C incubation.\n4; Reagent;5uL; CellTiter Glo (Promega).\n5; Detector; 425V; Luminescence; Viewlux PerkinElmer.\nNOTES (numbers refer to Sequence numbers above)\n1. The cell-based screening methods employed in this study were like those previously published. Briefly, the corresponding myeloma cell lines were screened in 1,536-well plates with 500 cells, 5-uL per well for inhibition of cell viability (assessed by measuring ATP levels with CellTiterGlo).\n2. NCATS MIPE 4.0 library of approved and investigational drugs were added using the Kalypsis pin tool. Wells treated with DMSO only for 100% viability and media only wells for 0% viability were used as controls.\n3. The assay plates were covered and incubated for 48 hours in a 37C, 5% CO2 incubator with controlled humidity.\n4. After 48 hours, CellTilter-GloTM luminescent substrate mix (Promega) reagent was added to the assay plate and plates we incubated for 5 min at room temperature.\n5. Signal was measured as median relative luminescence units on a ViewLux (PerkinElmer) multiplate reader.\n[1] Heske CM, Davis MI, Baumgart JT, Wilson K, Gormally MV, Chen L, Zhang X, Ceribelli M, Duveau DY, Guha R, Ferrer M, Arnaldez FI, Ji J, Tran HL, Zhang Y, Mendoza A, Helman LJ, Thomas CJ. Matrix Screen Identifies Synergistic Combination of PARP Inhibitors and Nicotinamide Phosphoribosyltransferase (NAMPT) Inhibitors in Ewing Sarcoma. Clin Cancer Res. 2017 Dec 1;23(23):7301-7311. doi: 10.1158/1078-0432.CCR-17-1121. Epub 2017 Sep 12. PMID: 28899971; PMCID: PMC6636827.", "units": {"viability, % of DMSO": "%"}}
{"smiles": "COc1cccc2c1[C@]13CCN(CC4CC4)[C@H](C2)[C@]1(OC)CCC(=O)C3", "viability, % of DMSO": 146}
{"smiles": "Cc1ccccc1-n1c(Cn2cnc3c(N)ncnc32)nc2cccc(C)c2c1=O", "Potency": "1.48 µM (active)"}
{"smiles": "CC=C(C)C(=O)N[C@@H](c1ccccc1)[C@@H](O)C(=O)O[C@H]1C[C@@]2(O)[C@@H](OC(=O)c3ccccc3)[C@@H]3[C@]4(OC(C)=O)CO[C@@H]4C[C@H](O)[C@@]3(C)C(=O)[C@H](OC(C)=O)C(=C1C)C2(C)C", "viability, % of DMSO": 63.6}
{"smiles": "N=c1c2c(-c3ccccc3)c(-c3ccccc3)n(Cc3ccccc3)c2ncn1C1CCC(O)CC1", "note": "(stereo not given)", "Potency": "6.62 µM (active)"}
{"smiles": "c1ccc2c(CN3CCNCC3)cccc2c1", "viability, % of DMSO": 123}
{"smiles": "CC(=O)N(C)c1cccc(-c2ccnc3c(C(=O)c4cccs4)cnn23)c1", "viability, % of DMSO": 126}
{"smiles": "C[C@@H]1CC[C@@]2(OC1)O[C@H]1C[C@H]3[C@@H]4CC=C5C[C@@H](O[C@@H]6O[C@H](CO)[C@@H](O[C@@H]7O[C@@H](C)[C@H](O)[C@@H](O)[C@@H]7O)[C@H](O)[C@@H]6O[C@@H]6O[C@@H](C)[C@H](O)[C@@H](O)[C@@H]6O)CC[C@]5(C)[C@@H]4CC[C@]3(C)[C@@H]1[C@H]2C", "Potency": "2.64 µM (active)"}
{"smiles": "C=CCON=C(C[C@H]1O[C@@H]2O[C@]3(C)CC[C@@H]4[C@H](C)CC[C@@H]([C@H]1C)[C@@]24OO3)[C@H]1O[C@@H]2O[C@]3(C)CC[C@H]4[C@H](C)CC[C@@H]([C@@H]1C)[C@@]24OO3", "Potency": "0.148 µM (active)"}
{"smiles": "NC1CC1c1ccccc1", "note": "(stereo not given)", "viability, % of DMSO": 124}
{"smiles": "C=C[C@@H]1CN2CCC1C[C@H]2[C@H](O)c1ccnc2ccccc12", "note": "(stereo not given in full)", "Potency": "23.5 µM (active)"}
{"smiles": "CC(=O)O[C@@]12CO[C@H]1C[C@H](O)[C@@]1(C)C(=O)[C@H](O)C3=C(C)[C@@H](O)C[C@@](O)([C@@H](OC(=O)c4ccccc4)[C@@H]21)C3(C)C", "Potency": "1.48 µM (active)"}
{"smiles": "C=C1C[C@H]2[C@H]3CCC(=O)[C@@]3(C)CC[C@@H]2[C@@]2(C)C=CC(=O)C=C12", "Potency": "20.9 µM (active)"}
{"smiles": "CC(N[C@H]1C[C@H]1c1ccccc1)c1ccc2c(c1)OCCO2", "note": "(stereo not given in full)", "Potency": "1.87 µM (active)"}
{"smiles": "COc1ccc(N(C(=O)Oc2c(C)cccc2C)c2ccnc(Nc3ccc(N4CCN(C)CC4)cc3)n2)c(OC)c1", "Potency": "1.48 µM (active)"}
{"smiles": "CN(C)NC(=O)CCC(=O)O", "Potency": "7.43 µM (active)"}
{"smiles": "CC(C)(O)C=CC(=O)[C@](C)(O)[C@H]1[C@H](O)C[C@]2(C)[C@@H]3CC=C4[C@@H](C=C(O)C(=O)C4(C)C)[C@]3(C)C(=O)C[C@@]12C", "Potency": "1.18 µM (active)"}
{"smiles": "COc1cc2cc(c1Cl)N(C)C(=O)C[C@H](OC(=O)C(C)C)[C@]1(C)O[C@H]1[C@H](C)[C@@H]1C[C@@](O)(NC(=O)O1)[C@H](OC)C=CC=C(C)C2", "viability, % of DMSO": 30.3}
{"smiles": "COc1cc([C@@H]2c3cc4c(cc3[C@@H](O)C3COC(=O)C32)OCO4)cc(OC)c1O", "note": "(stereo not given in full)", "Potency": "0.0418 µM (active)"}
{"smiles": "CC1=NN=C(c2ccc(N)cc2)c2cc3c(cc2C1)OCO3", "viability, % of DMSO": 126}
{"smiles": "C[C@@]12OC(=O)[C@]1([C@@H](O)[C@@H]1C=CCCC1)NC(=O)[C@H]2CCCl", "Potency": "0.0235 µM (active)"}
{"smiles": "CCN1CCN(C(=O)Cc2ccc(Nc3ncc(F)c(Nc4ccc(C(=O)Nc5ccccc5Cl)cc4)n3)cc2)CC1", "Potency": "7.43 µM (active)"}
{"smiles": "COC[C@H]1OC(=O)c2coc3c2[C@@]1(C)C1=C(C3=O)[C@@H]2CC[C@H](O)[C@@]2(C)C[C@@H]1OC(C)=O", "Potency": "3.32 µM (active)"}
{"smiles": "CCNC(=O)C[C@@H]1N=C(c2ccc(Cl)cc2)c2cc(OC)ccc2-n2c(C)nnc21", "Potency": "0.235 µM (active)"}
{"smiles": "CC(C)[C@]12O[C@@H]1[C@@H]1O[C@]13[C@]1(O[C@H]1C[C@@H]1C4=C(CC[C@@]13C)C(=O)OC4)[C@H]2O", "viability, % of DMSO": 0.0429}
{"smiles": "CC[C@@H]1[C@@H](C)O[C@@](O)([C@@H](C)[C@H](O)[C@H](C)[C@H]2OC(=O)C=CC=C[C@@H](C)[C@@H]([C@@H](C)[C@@H](O)[C@H](C)[C@@]3(O)C[C@H](O[C@H]4C[C@H](O)[C@H](O)[C@H](C)O4)[C@H](CC)[C@@H](C)O3)OC(=O)C=CC=C[C@@H]2C)C[C@H]1O[C@H]1C[C@H](O)[C@H](O)[C@H](C)O1", "Potency": "0.935 µM (active)"}
{"smiles": "COc1ccc2c(c1)CN(C)CC2c1ccc(Cl)c(Cl)c1", "note": "(stereo not given)", "Potency": "20.9 µM (active)"}
{"smiles": "CCc1c(C(=O)C(N)=O)c2c(OCC(=O)O)cccc2n1Cc1ccccc1", "viability, % of DMSO": 130}
{"smiles": "Cc1c(C(=O)Nc2cccc(C(F)(F)F)c2)cc(-c2ccccc2)n1CCCN1CCOCC1", "Potency": "13.2 µM (active)"}
{"smiles": "CCNC(=O)CC1N=C(c2ccc(Cl)cc2)c2cc(OC)ccc2-n2c(C)nnc21", "note": "(stereo not given)", "Potency": "16.6 µM (active)"}
{"smiles": "O=c1[nH]c2ccccc2n1C1CCN(Cc2ccc(-c3[nH]c4cc5ncnc5cc4nc3-c3ccccc3)cc2)CC1", "Potency": "20.9 µM (active)"}
{"smiles": "CC1(N2CCC(n3c([C@@H]4CCCNC4)nc4ccccc43)CC2)CCCCCCC1", "Potency": "20.9 µM (active)"}
{"smiles": "C=C[C@@H]1CN2CCC1C[C@@H]2[C@@H](O)c1ccnc2ccccc12", "note": "(stereo not given in full)", "Potency": "23.5 µM (active)"}
{"smiles": "c1ccc(CCCN2CCN(CCOC(c3ccccc3)c3ccccc3)CC2)cc1", "Potency": "20.9 µM (active)"}
{"smiles": "O=C(Oc1ccc([N+](=O)[O-])cc1)N1CCC(C(O)(c2ccc3c(c2)OCO3)c2ccc3c(c2)OCO3)CC1", "viability, % of DMSO": 130}
{"smiles": "O=S(=O)(CC1CS1)c1ccc(Oc2ccccc2)cc1", "note": "(stereo not given)", "Potency": "26.4 µM (active)"}
{"smiles": "CC(=Cc1csc(C)n1)[C@@H]1C[C@H]2O[C@]2(C)CCC[C@H](C)[C@@H](O)[C@@H](C)C(=O)C(C)(C)[C@@H](O)CC(=O)O1", "viability, % of DMSO": 71.5}
{"smiles": "CC(C)(C)[C@]1(O)C[C@@H]2OC(=O)C[C@@]23C(=O)O[C@@H]2OC(=O)[C@H](O)C213", "note": "(stereo not given in full)", "viability, % of DMSO": 109}
{"smiles": "COc1ccc2c(c[n+](C)c3c4cc5c(cc4ccc23)OCO5)c1OC", "Potency": "3.72 µM (active)"}
{"smiles": "C[C@H]1CCCC=CC2C[C@H](O)C[C@@H]2[C@H](O)C=CC(=O)O1", "note": "(stereo not given in full)", "viability, % of DMSO": 64.8}
{"smiles": "O=[N+]([O-])c1ncc[nH]1", "Potency": "16.6 µM (active)"}
